Assay outcomes as filed in PubChem BioAssay.
Only some compounds are listed: those with a hit (about 2.9% of all), similar ones and a draw of the others.
A549 tox – A549 cytotoxicity, counter-screen for Nrf2 inhibitors | A549 ARE-Fluc cells, CellTiter-Fluor viability, 18-24 h | Potency, µM (top dose mostly 46 µM), for the others: top-dose activity change, negative = cytotoxicity, hits mostly inhibitors | 0.16% of 390,000 active | AID 504648; note: % is set by controls: 0 for no effect and ±100 for the full control effect
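A549 ARE_Fluc cells in 5% FBS OPTI-MEM were exposed to compounds in concentration-response for 18-24 h at 37 deg C. Viability was read by CellTiter-Fluor fluorescence (Ex 405/Em 525) after 30 min, before the luciferase read.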
S2 tox – cell viability loss in ATXN counter-screen; S2 cells (HEK-293 line with an ATXN2-luciferase reporter) viability, CellTiter-Fluor protease fluorescence, 24 h; Potency, µM (doses to about 56.7 µM), most hits filed as cytotoxic; 0.49% of 400,000 active; note: nearly all actives have a fitted effect of over 40% in size
Nrf2 block – blocks Nrf2 signaling | A549 ARE-Fluc reporter, luciferase luminescence, 18-24 h | Potency, µM (doses to about 46 µM), inactives show at the top dose activity change, negative = inhibition, hits mostly inhibitors | 2.1% of 360,000 active; note: % is set by controls: 0 for no effect and ±100 for the full control effect; nearly all actives have a fitted effect of over 60% in size
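Concentration-response testing used A549 ARE_Fluc cells at 5000 cells/well. Following an 18-24 h compound incubation, viability was read by fluorescence (Ex 405/Em 525) and luciferase output by luminescence.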
ATXN2 expr inh – inhibitors of ATXN2 expression; Potency, µM (top dose mostly 57 µM), inactives show at the highest dose activity change, negative = inhibition, most hits filed as inhibitors; HEK-293 ATXN2-luciferase reporter, luminescence, 24 h; AID 1745845; 0.72% of 360,000 active; note: % is set by controls: 0 for no effect and ±100 for the full control effect; nearly all actives have a fitted effect of over 55% in size
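qHTS (up to 57 uM final) was run with 24 h compound exposure of reporter cells at 37 °C. Each well was multiplexed: SteadyGlo luminescence measured ATXN2-luciferase expression after a fluorogenic Gly-Phe-AFC viability readout (25 uM final).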
Nrf2 ARE act – activators of Nrf2 (ARE) signaling | AREc32 ARE-luciferase reporter (MCF7-derived line), luminescence, 24 h | Potency, µM (titrated, usually from 46.1 µM), without a hit: at the top dose activation, usual class: activators | 0.31% of 410,000 active; note: % of control where 0% means no effect; nearly all actives have a fitted effect of over 65% in size
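Luminescent ARE reporter assay in AREc32_Fluc cells: overnight plating at 37 deg C, 24 hr compound incubation, Steady-Glo added, 30 min RT before reading.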
* = called active by the depositor; ! = not confirmed by another sample; [ ] = remark or other dose. Calls come from the whole dose curve; as a rule, active = well fitted curve in the direction sought with a large enough effect; inconclusive = small, poorly fitted or top-dose-only effect, or another doubt; inactive = no such curve, though single readings can be large; an effect the other way counts as inactive or inconclusive. Potency is the fitted concentration of half-maximal effect.

Results for CC(Oc1ccccc1F)c1nnc(SCC(=O)Nc2ccc(N3CCOCC3)cc2)o1 (stereo not drawn) ?
A549 tox: -4.9%; S2 tox: inconclusive; Nrf2 block: -6.8%; ATXN2 expr inh: 5.4%; Nrf2 ARE act: 0.4%

Results for Oc1ccc(F)c2cccnc12 ?
A549 tox: 2.3%; S2 tox: inactive; Nrf2 block: 4.2%; ATXN2 expr inh: -6.4%; Nrf2 ARE act: inconclusive

Results for CCOc1ccc(S(=O)(=O)N2CCN(c3ncccn3)CC2)cc1 ?
A549 tox: 6.8%; S2 tox: inactive; Nrf2 block: -12.2%; ATXN2 expr inh: 1.4%; Nrf2 ARE act: -0.8%[9.22 µM]

Results for CCN(CC)c1nc(Nc2ccccc2)nc(Oc2ccc(=O)n(C)n2)n1 ?
A549 tox: -5.6%; S2 tox: inactive; Nrf2 block: -22.8%; ATXN2 expr inh: 14.9%; Nrf2 ARE act: 9.9%

Results for CCN1C/C(=C\c2cccc([N+](=O)[O-])c2)C(=O)/C(=C/c2cccc([N+](=O)[O-])c2)C1 ?
A549 tox: 1.4%; S2 tox: 4.47µM*; Nrf2 block: 8.2%; ATXN2 expr inh: 3.55µM*; Nrf2 ARE act: inconclusive

How did O=C(Nc1cccc2ncccc12)c1ccccc1Cl do in these assays?
A549 tox: 1.2%; Nrf2 block: -2.2%; Nrf2 ARE act: 8.5%

What do the screens show for `CC(C)n1cnc2c(NCCCCCCNC(=O)OC(C)(C)C)nc(NCCO)nc21`?
ATXN2 expr inh: 13.7µM*

What do the screens show for `Cc1cccc(C)c1NC(=O)Cn1c(=O)n(Cc2ccc(C(=O)NCc3ccco3)cc2)c(=O)c2sccc21`?
A549 tox: -22.0%; S2 tox: inconclusive; Nrf2 block: 18.4µM*; ATXN2 expr inh: inconclusive; Nrf2 ARE act: 0.2%

Results for Cc1cc2oc(=O)cc(Cn3ncc(Cl)c(Cl)c3=O)c2cc1Cl ?
A549 tox: inconclusive; Nrf2 block: inconclusive; ATXN2 expr inh: 25.1µM*; Nrf2 ARE act: 3.98µM*

Results for Cc1noc(C)c1-c1ccc2ncnc(NCc3cccc(F)c3)c2c1 ?
A549 tox: 5.4%; Nrf2 block: inconclusive

How did Cc1cc(/C=N/n2cnnc2)c(C)n1-c1ccccc1 do in these assays?
A549 tox: -1.2%; S2 tox: inactive; ATXN2 expr inh: 11.7%; Nrf2 ARE act: 5.8%

What do the screens show for `COc1ccc(C(=O)N/C(=C\c2cn(C)c3ccccc23)C(=O)OCC(C)C)cc1`?
A549 tox: -0.6%; S2 tox: inactive; Nrf2 block: inconclusive; ATXN2 expr inh: 16.5%; Nrf2 ARE act: 0.0%

Results for CCOC(=O)C1C2C=CC3(CN(c4cccc(Cl)c4)C(=O)C13)O2 (stereo not drawn) ?
A549 tox: 1.8%; S2 tox: inactive; Nrf2 block: 5.8%; ATXN2 expr inh: 9.7%; Nrf2 ARE act: -0.6%

Results for CCOC(=O)c1[nH]c2c(c1C)C(=O)CC(c1ccc(OC)c(OC)c1)C2 (stereo not drawn) ?
A549 tox: -7.4%; S2 tox: inconclusive; Nrf2 block: -2.2%; ATXN2 expr inh: -7.8%; Nrf2 ARE act: 0.1%

How did CSc1ccccc1CNc1nc(NCC2CC2)nc2ccsc12 do in these assays?
S2 tox: 14.1µM*; ATXN2 expr inh: inconclusive; Nrf2 ARE act: -1.5%

What do the screens show for `CCOc1ccccc1CNS(=O)(=O)c1ccc(-c2cnc(C3CC3)o2)cc1`?
A549 tox: -3.2%; S2 tox: 1.26µM*!; Nrf2 block: -2.1%; ATXN2 expr inh: -9.1%; Nrf2 ARE act: 4.7%

Results for CC1CN(S(=O)(=O)c2cc(C(=O)NCc3ccncc3)ccc2Cl)CC(C)O1 (stereo not drawn) ?
A549 tox: -1.2%; S2 tox: inactive; Nrf2 block: -5.4%; ATXN2 expr inh: -2.6%; Nrf2 ARE act: -0.6%

What do the screens show for `Cc1cccc(C)c1NC(=O)CSc1nc(COc2ccccc2)nc2ccccc12`?
A549 tox: inconclusive; S2 tox: inactive; Nrf2 block: 3.1%; ATXN2 expr inh: 3.2%; Nrf2 ARE act: -0.2%

What do the screens show for `Cn1c(NCc2ccccc2)nc2c1c(=O)n(Cc1ccc(Br)cc1)c(=O)n2C`?
A549 tox: -12.3%; S2 tox: inactive; Nrf2 block: 14.6µM*; ATXN2 expr inh: -17.1%; Nrf2 ARE act: 2.9%

What do the screens show for `Cc1c(C(C)C)c(=O)n(-c2ccc(S(=O)(=O)NC(C)C)cc2)n1C`?
A549 tox: -16.9%; S2 tox: inactive; Nrf2 block: 18.4µM*; ATXN2 expr inh: -37.7%[11.3 µM]; Nrf2 ARE act: 0.0%

What do the screens show for `COc1ccc(-c2csc(NC(=O)c3cccc(S(=O)(=O)N4CCN(C)CC4)c3)n2)cc1`?
A549 tox: -12.6%; Nrf2 block: 14.6µM*; Nrf2 ARE act: 2.4%

What do the screens show for `O=c1[nH]nc(Sc2ncc([N+](=O)[O-])s2)n1-c1ccc2c(c1)OCCO2`?
ATXN2 expr inh: 12.2µM*

Results for COCCNC(=O)C1(C)CCCN(Cc2cc(C)ccc2C)C1 (stereo not drawn) ?
S2 tox: inactive; ATXN2 expr inh: 12.8%; Nrf2 ARE act: -0.8%

Results for O=C(CN(C(=O)Cn1nnc(-c2ccccc2F)n1)c1cccc2c1CCCC2)NCc1ccccc1 ?
A549 tox: -6.3%; S2 tox: inactive; Nrf2 block: inconclusive; ATXN2 expr inh: -1.8%; Nrf2 ARE act: 0.4%

Results for Cc1c(Cl)cccc1-n1ncc(C(=O)Nc2ccc(F)cc2F)c1C1CCN(C(=O)OC(C)(C)C)CC1 ?
A549 tox: -10.8%; S2 tox: inconclusive; Nrf2 block: 25.9µM*; ATXN2 expr inh: -36.9%; Nrf2 ARE act: 0.9%

Results for COc1ccccc1NS(=O)(=O)c1cc(NC(=O)c2ccncc2)ccc1N1CCCC1 ?
A549 tox: -16.3%; S2 tox: inactive; Nrf2 block: 20.6µM*; ATXN2 expr inh: -2.8%; Nrf2 ARE act: 2.0%

Results for O=C(c1ccco1)N1CCCC(c2nc3c(nnn3Cc3ccccc3)c(=O)[nH]2)C1 (stereo not drawn) ?
A549 tox: -4.1%; S2 tox: inactive; Nrf2 block: 18.4%; ATXN2 expr inh: -1.1%; Nrf2 ARE act: -0.1%

What do the screens show for `N=c1c2c(-c3ccccc3)c(-c3ccccc3)n(Cc3ccco3)c2ncn1CCO`?
A549 tox: inconclusive; S2 tox: 14.1µM*; Nrf2 block: inconclusive; ATXN2 expr inh: inconclusive; Nrf2 ARE act: 5.7%

How did Cc1sc(-n2c(C)cc(/C=C3\SC(=S)NC3=O)c2C)c(C#N)c1C do in these assays?
A549 tox: 20.6µM*; S2 tox: inconclusive; Nrf2 block: inconclusive; ATXN2 expr inh: 9.7%; Nrf2 ARE act: 8.8%
